# Experimental data: the supplement of paper PMC12494721
# Counter-ions that a name gives are not always drawn.
# Test system: Escherichia coli IAI1
# Assay: growth (OD595) fold change vs plate DMSO controls (fold change (ratio)); higher = more growth
# Details: incubation time: 27 h, anaerobic, 37 °C
# In short: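 The 96-well mGAM cultures had been kept anaerobic for 27 h at 37 °C before being shaken and read at 595 nm. Blank subtraction, compound background correction with 20 µM compound solutions in water, and a calibration factor of 5 turned the readings into OD. Growth is given as the fold change versus the median of plate DMSO controls. Fold changes above 1.5 were set to NA, and the values are means of 2 biological replicates.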
row,Compound,growth
1,CN(C)CCc1c[nH]c2ccc(Cn3cncn3)cc12 [Rizatriptan benzoate] (20 µM),0.971
2,"C[C@H]1C[C@@H]2[C@H]([C@@H](O)C[C@@]3(C)[C@H]2CC[C@]3(O)C(=O)CO)[C@@]2(C)C=CC(=O)C=C12 [Methylprednisolone, 6-alpha] (20 µM)",0.956
3,CC1COc2ccccc2N1C(=O)C(Cl)Cl (stereo not given) (20 µM),1.02
4,C=C1c2cccc(O)c2C(O)=C2C(=O)[C@]3(O)C(O)=C(C(N)=O)C(=O)[C@@H](N(C)C)[C@@H]3[C@@H](O)[C@H]12 [Methacycline hydrochloride] (20 µM),0.0377
5,CCN1CCCC(OC(=O)C(c2ccccc2)c2ccccc2)C1 (stereo not given) [Piperidolate hydrochloride] (20 µM),1.01
